Data reported in PubChem BioAssay AID504834 (National Center for Advancing Translational Sciences (NCATS), 2011).
Screen size: about 320,000 compounds; about 22,000 (6.9%) were called active. Entries that show only a call come without a potency. Roughly 27% stayed inconclusive and do not appear here. The sample holds actives, similar compounds and a random draw of the others, so the mix is not that of the screen. Calls come from the whole dose curve; as a rule, active = well fitted inhibition curve with a large enough effect; inconclusive = small, poorly fitted or top-dose-only effect, or another doubt; inactive = no such curve, though single readings can be large or run the other way.

assay: Primary qHTS for delayed death inhibitors of the malarial parasite plastid, 96 hour incubation; conditions: P. falciparum luciferase reporter growth; series mostly up to 28.7 µM
Source text: The goal of this screen is to discover new antimalarial compounds that act by inhibiting the development of the apicoplast in the malarial parasite Plasmodium falciparum. The biochemical processes that make this organelle essential for erythrocytic stage parasites are not well understood. However, antibiotics such as azithromycin and tetracycline, which target the apicoplast translational machinery, have a potent antimalarial effect.
We have developed a cell-based assay that measures parasite growth based on the expression of an integrated copy of a firefly luciferase reporter. To detect small molecules that cause this "delayed death" phenotype, erythrocytes infected with the luciferase-expressing parasites were incubated with compounds for either one or two generations, corresponding to 48 and 96 hours, respectively. Compounds that inhibit parasite growth in the second generation, but not the first, should be enriched in antimalarials that target the apicoplast. Growth inhibition is detected by a decrease in luciferase activity.
Assay Provider: David Fidock and Eric Ekland, Columbia University
Keywords: NIH Roadmap, MLPCN, MLI, MLSMR, qHTS, NCGC, qHTS, malaria, luciferase, viability
Four microliters of infected erythrocytes (2% hematocrit, 0.05% parasitemia final concentration) in culture medium were dispensed and the plates incubated for 96 hours at 37 C in 5% CO2. Two microliters of luciferase detection reagent was added and luminescence was detected by a ViewLux (PerkinElmer) reader.
Potency is the fitted concentration of half-maximal effect.

Row | SMILES | Potency | activity change, negative = inhibition
1 | C/C(=N\NC(=O)c1ccccc1F)c1ccccn1 | inactive | 
2 | COc1cccc(C(=O)Nc2ccc(N3CCN(C(=O)c4ccco4)CC3)cc2)c1 | inactive | 
3 | Cc1ccc(S(=O)(=O)N2CCN(C)CC2)cc1 | inactive | 
4 | S=C(NCc1ccco1)Nc1ccc2c(c1)OCCO2 | inactive | 
5 | CC(C)NC(=O)N1CCN(c2ccncc2S(=O)(=O)N2CCCCC2)CC1 | inactive | 
6 | CCN(CC(=O)NCc1ccco1)S(=O)(=O)c1ccc(F)cc1 | inactive | 
7 | Cc1nnc2n1N=C(c1ccccc1)CS2 | inactive | 
8 | COc1ccc(C(=O)NC(=S)Nc2ccc(N3CCCC3)cc2)cc1OC | inactive | 
9 | COc1ccc(N2CCN(C(=O)Cn3cnc4sc(C)c(S(=O)(=O)N5CCOCC5)c4c3=O)CC2)cc1 | inactive | 
10 | CCOc1ccc(N/C(N)=N/c2nc(C)c(C)c(=O)[nH]2)cc1 | inactive | 
11 | Cc1cccc(C(=O)NCC(=O)OCC(=O)N(C)CC(=O)Nc2ccccc2Cl)c1 | inactive | 
12 | O=C(Cc1ccc(Cl)cc1)NC(=S)Nc1ccccc1O | inactive | 
13 | CC1CCC(NC(=O)CNC(=O)c2ccc3ccccc3c2)CC1 (stereo not drawn) | inactive | 
14 | COc1ccc(Nc2ncnc3ccc(Br)cc23)c(OC)c1 | inactive | 
15 | CC(=O)Nc1ccc(C(=O)CSc2nc3ccc(C)cc3[nH]2)cc1 | inactive | 
16 | CCN1C(=O)/C(=c2\s/c(=C3\Sc4ccccc4N3C)c(=O)n2C)N(C)C1=S | inactive | 
17 | COc1cccc(N(C(=O)c2snc(C(N)=O)c2N)C(C(=O)NCC2CCCO2)c2c[nH]c3ccccc23)c1 (stereo not drawn) | inactive | 
18 | O=C(NCCc1nnc2ccc(SCC(=O)N3CCOCC3)nn12)c1ccccc1 | inactive | 
19 | CSc1nc(-c2ccco2)nn1C(=O)c1ccccc1Cl | inactive | 
20 | COCCNC(=O)COc1ccccc1C | inactive | 
21 | O=C(Nc1ccc(Cl)cc1)Nc1nnc(/C=C/c2ccccc2)s1 | 13.1 µM (active) | 
22 | Cc1ccc(NC(=O)c2cc3ccccc3o2)cc1 | inactive | 

Row | SMILES | Potency | activity change, negative = inhibition
23 | Cc1ccc(C(=O)O/N=C(\N)c2ccccn2)cc1Cl | inactive | 
24 | Cn1nc(C(F)(F)F)cc1-c1ccc(/C=C(\C#N)C(=O)c2cccc(C(F)(F)F)c2)s1 | inactive | 
25 | O=C(c1cccs1)N1CCN(Cc2ccc3c(c2)OCO3)CC1 | inactive | 
26 | CCC1(CC)Cc2ccccc2-c2nc(CCl)[nH]c(=O)c21 | inactive | 
27 | COc1ccc(/C=C2\SC(=O)N(CCC(=O)NC3CCS(=O)(=O)C3)C2=O)cc1 (stereo not drawn) | inactive | 
28 | Cc1cccc(N(Cc2ccccc2)C(=O)c2cc(S(=O)(=O)N3CCOCC3)ccc2F)c1 | 11.7 µM (active) | 
29 | Cn1ccc(NC(=O)Nc2ccc(Cl)cc2)n1 | inactive | 
30 | COc1ccc(C(=O)NCC(=O)N/N=C/c2ccc([N+](=O)[O-])o2)cc1OC | 1.85 µM (active) | 
31 | Cc1cccc(C)c1NC(=O)COC(=O)c1ccccc1O | inactive | 
32 | O=S(=O)(Nc1ccccc1Cl)c1cccc2nsnc12 | inactive | 
33 | COc1ccccc1C(CNC(=O)c1cccc(NS(=O)(=O)c2ccc(Br)cc2)c1)N(C)C (stereo not drawn) | 6.57 µM (active) | 
34 | Cc1csc(NC(=O)CSc2nc(=O)n(CCCN(C)C)c3c2CCC3)n1 | inactive | 
35 | COc1cccc(/C=N/Nc2ccc(Cl)nn2)c1 | inactive | 
36 | Fc1ccc2[nH]c3c(N4CCN(Cc5ccc6c(c5)OCO6)CC4)ncnc3c2c1 | 2.62 µM (active) | 
37 | c1ccc(COc2nsnc2N2CCOCC2)cc1 | inactive | 
38 | O=C(NCCc1ccc(F)cc1)c1ccc2nccnc2c1 | inactive | 
39 | O=C(NC1CCCCC1)c1ccc(-c2ccc(Cl)cc2)o1 | inactive | 
40 | Cc1ccc(S(=O)(=O)N2CCC3(CC2)OCCO3)c(C)c1 | inactive | 
41 | COc1ccc(Cn2c(=S)[nH]c3cc(C(=O)NCCCN4CCOCC4)ccc3c2=O)cc1 | inactive | 
42 | CCn1ccnc1CN(C)C(=O)c1ccc2nc(Cc3ccc(OC)cc3)oc2c1 | inactive | 
43 | CCCc1ccc(C(=O)COC(=O)CN2C(=O)NC3(CCCCC3C)C2=O)cc1 (stereo not drawn) | inactive | 
44 | Cc1occc(=O)c1OCc1c(Cl)cccc1Cl | inactive | 

Row | SMILES | Potency | activity change, negative = inhibition
45 | Cc1ccc(NC(=O)N2CCC(c3nc4c(nnn4Cc4c(F)cccc4Cl)c(=O)[nH]3)CC2)cc1 | 9.28 µM (active) | 
46 | CCc1nn(CCCC(=O)Nc2ccc(C)c(C)c2)c(=O)c2cc3occc3n12 | inactive | 
47 | COc1ccc(C(=O)OCC(=O)Nc2cccc(C(C)=O)c2)cc1OC | inactive | 
48 | O=[N+]([O-])c1cccc2ncccc12 | inactive | 
49 | COc1ccc(C2=NN(C(=O)CSc3nnnn3C)C(c3ccco3)C2)cc1 (stereo not drawn) | inactive | 
50 | Cc1ccn2c(=O)c(NC(=O)c3cccc4ccccc34)c(C)nc2c1 | inactive | 
51 | Cc1c(Cl)cccc1NC(=S)NCC(O)c1ccccc1 (stereo not drawn) | inactive | 
52 | Cc1ccc2[nH]c3c(=O)n(Cc4ccccn4)cnc3c2c1 | inactive | 
53 | CCOC(=O)C1(Cc2cccc(OC)c2)CCN(C(C)CC(C)(C)O)CC1 (stereo not drawn) | inactive | 
54 | NS(=O)(=O)c1ccc2nc(NC(=O)C3=COCCO3)sc2c1 | inactive | 
55 | OCC[C@H]1C[C@H](O)[C@@H](O)[C@]2(CCc3ccccc3O2)O1 | inactive | 
56 | CCCN(CC(=O)Nc1ccccc1OC)C(=O)CCC(=O)c1ccc(F)cc1 | inactive | 
57 | Cc1ccc(-n2ncc3c2CC(C)(C)CC3NC(=O)Cc2c(C)noc2C)cc1 (stereo not drawn) | inactive | 
58 | Cc1cc(C)c(CN2CCN(C(=O)Cn3ccc(NC(=O)OCc4ccccc4)nc3=O)CC2)c(C)c1 | inactive | 
59 | CC(C)c1c(C(=O)N/N=C/c2ccccc2C(=O)O)nnn1-c1nonc1N | inactive | 
60 | COCCCNC(=S)N1CCN(c2nc(-c3cccc(OC)c3)cs2)CC1 | inactive | 
61 | CC1CCN(C2=NC(=O)/C(=C/c3cn[nH]c3-c3ccccc3)S2)CC1 | 13.1 µM (active) | 
62 | O=C(O)CCCn1cc(NC(=O)COc2cccc(Cl)c2)cn1 | 14.7 µM (active) | 
63 | O=C1NN(c2ccccc2)C(=O)/C1=C/c1ccc(-c2cccc(C(=O)O)c2)o1 | inactive | 
64 | CCN(CC)CCC(c1cc(OC)c(OC)c(OC)c1)c1c(OC)cc(OC)c2c(-c3ccccc3)cc(=O)oc12 (stereo not drawn) | 2.94 µM (active) | 
65 | Cc1ccc(NS(=O)(=O)c2ccc(N/N=C/c3ccccc3OCC(=O)O)c([N+](=O)[O-])c2)c(C)c1 | 9.28 µM (active) | 
66 | O=C(CCC(=O)c1ccccc1)NCc1cccc(C(F)(F)F)c1 | inactive | 

Row | SMILES | Potency | activity change, negative = inhibition
67 | COc1ccc(C2CC(c3cccs3)=NN2C(=O)CSc2nncs2)cc1OC (stereo not drawn) | 10.4 µM (active) | 
68 | CC(C(=O)NC1CCS(=O)(=O)C1)N1C(=O)/C(=C/c2ccc(Cl)cc2)SC1=S (stereo not drawn) | inactive | 
69 | CCO[C@H]1OC(C(=O)N2CCCCCCC2)=C[C@@H](c2ccc(C(F)(F)F)cc2)[C@@H]1CCCO | 3.29 µM (active) | 
70 | Cc1cc(NS(=O)(=O)c2ccccc2)no1 | inactive | 
71 | COc1cc(/C=C(/NC(=O)c2ccc(Cl)cc2Cl)C(=O)O)cc(OC)c1OC | inactive | 
72 | C=CCn1c(COc2ccccc2)nnc1SCC(=O)NCC(=O)OCC | inactive | 
73 | COc1ccc(-n2cc(CN(C)Cc3n[nH]c(=O)[nH]3)c(-c3cccc(F)c3)n2)cc1 | inactive | 
74 | CCN(CC)CCN(C(=O)c1ccc(S(=O)(=O)N2CCOCC2)cc1)c1nc2cc3c(cc2s1)OCCO3 | inactive | 
75 | Cc1cc(C)nc(N/N=C/c2ccncc2)n1 | inactive | 
76 | O=C(Nc1ccc(F)cc1)N1CCCC(c2nc3c(nnn3Cc3ccccc3Cl)c(=O)[nH]2)C1 (stereo not drawn) | inactive | 
77 | COc1ccc(-c2noc(CNC(=O)C(C)Oc3ccccc3)n2)cc1 (stereo not drawn) | 13.1 µM (active) | 
78 | CCN(CC(=O)NCc1ccc(Cl)cc1)C(=O)CSc1ccccc1 | inactive | 
79 | Cc1ccccc1C1=NC(C(F)(F)F)(C(F)(F)F)c2c(n(-c3ccc(F)cc3)c(=O)[nH]c2=O)N1 | 11.7 µM (active) | 
80 | Cc1ccc(S(=O)(=O)N2CCOCC2)cc1C(=O)Nc1ccccc1N1CCCC1 | inactive | 
81 | COc1cccc(-c2nn(-c3ccccc3)cc2/C=C(\C#N)C(=O)NCCCn2ccnc2)c1 | 1.65 µM (active) | 
82 | COc1cccc(CNC(=O)C2CCCN(c3ncnc4c3nc3n4CCCCC3)C2)c1 (stereo not drawn) | inactive | 
83 | O=C(Nc1ccccc1)c1ccc2c(c1)OCCCO2 | inactive | 
84 | Cc1ccc(-c2csc(N3CCN(c4cc5c(cc4Cl)nc(-c4ccncc4)n5CCOCCO)CC3)n2)cc1 | 5.86 µM (active) | 
85 | CS(=O)(=O)N(CC(=O)N1CCCC1)Cc1ccccc1 | inactive | 
86 | CN1CCN(c2ccc(S(=O)(=O)N3CCOCC3)cc2NC(=O)CCc2ccccc2)CC1 | inactive | 
87 | CC(C)C(NC(=O)c1c(F)cccc1F)C(=O)NCc1ccncc1 (stereo not drawn) | inactive | 
88 | O=C(NCCc1c[nH]c2ccccc12)c1cccc(Br)c1 | inactive | 

Row | SMILES | Potency | activity change, negative = inhibition
89 | COC(=O)c1cccc(NC(=O)c2cccc(N3C(=O)CCC3=O)c2)c1 | inactive | 
90 | Cc1cccc(-n2cc(CN3CCN(C(=O)c4ncn[nH]4)CC3)c(-c3cccc(F)c3)n2)c1 | inactive | 
91 | Cc1ccc(Cl)c(OCC(=O)N2CCc3ccccc3C2)c1 | inactive | 
92 | CCNC(=S)N(CCN(CC)CC)Cc1cc2cc3c(cc2[nH]c1=O)OCO3 | inactive | 
93 | CC1CC(NC(=O)/C(C#N)=C/c2ccc[nH]2)CC(C)(C)C1 (stereo not drawn) | 3.29 µM (active) | 
94 | O=C1c2cccc3cccc(c23)C(=O)N1c1cccc(O)c1 | inactive | 
95 | CSCCC1NC2(C(=O)Nc3ccc(Cl)cc32)[C@@H]2C(=O)N(C3CCCC3)C(=O)[C@H]12 (stereo partly drawn) | 11.7 µM (active) | 
96 | Cc1cc(O)c(C2(O)C(=O)Nc3ccccc32)cc1C (stereo not drawn) | inactive | 
97 | COc1cc(OC)cc(-c2nc3nc(C)c(CCC(=O)NCc4ccco4)c(C)n3n2)c1 | inactive | 
98 | COC(=O)c1cn(C)c2ccc(S(=O)(=O)N3CC(C)CC(C)C3)cc2c1=O (stereo not drawn) | 3.7 µM (active) | 
99 | COc1cccc(S(=O)(=O)NCc2ccc(C(=O)NCc3ccccn3)cc2)c1 | 2.94 µM (active) | 
100 | Cc1nn(-c2ccccc2)c(Cl)c1/C=N/NC(=O)c1nn(C)cc1[N+](=O)[O-] | inactive | 
101 | Cc1ccc(CSc2ccc(S(=O)(=O)N3CCCCC3)cn2)cc1 | inactive | 
102 | Cc1ccc(Cl)c(OCC(=O)NN2CCN(C)CC2)c1 | inactive | 
103 | COc1ccc2[nH]c(C)c(CCN(Cc3cccs3)C(=S)Nc3ccccc3OC)c2c1 | 13.1 µM (active) | 
104 | Cc1cc(Br)ccc1NC(=O)CN(C)C(=O)CN1C(=O)NC2(CCCC2)C1=O | inactive | 
105 | CCCc1cc(-c2n[nH]c(=S)n2CC)c2ccccc2n1 | 1.65 µM (active) | 
106 | CCC(=O)N1CCc2cc(S(=O)(=O)CCC(=O)N3CCN(c4ccccc4F)CC3)ccc21 | inactive | 
107 | COc1ccc(CCNS(=O)(=O)c2ccc(C(=O)NCc3ccco3)cc2)cc1OC |  | 11.4% [at 5.75 µM] (inactive)
108 | CCc1ccc(C(=O)NC(=S)Nc2ccccc2N2CCOCC2)cc1 | inactive | 
